# Measured values: PubChem BioAssay AID1220 (Sanford-Burnham Center for Chemical Genomics, 2008)
# The whole screen tested about 190,000 compounds, of which about 1,300 (0.68%) were called active. The list comes from a sample in which actives are over-represented; it also holds similar structures and randomly drawn compounds. A number with no mark means an inactive call. Rule as the data show it: active = inhibition above about 50%; inactive = the rest.
# Molecular target: Mannose-6-phosphate isomerase (Homo sapiens) (UniProt P34949)
# Test: human PMI inhibitors, high substrate, primary screen, biochemical, fluorescence intensity, high mannose 6-phosphate (AID 1220)
# Conditions: recombinant PMI enzyme, coupled fluorescence intensity; at 20 µM; hits give high values
# Chain of Mannose-6-phosphate isomerase (Homo sapiens) (P34949 whole entry, looked up): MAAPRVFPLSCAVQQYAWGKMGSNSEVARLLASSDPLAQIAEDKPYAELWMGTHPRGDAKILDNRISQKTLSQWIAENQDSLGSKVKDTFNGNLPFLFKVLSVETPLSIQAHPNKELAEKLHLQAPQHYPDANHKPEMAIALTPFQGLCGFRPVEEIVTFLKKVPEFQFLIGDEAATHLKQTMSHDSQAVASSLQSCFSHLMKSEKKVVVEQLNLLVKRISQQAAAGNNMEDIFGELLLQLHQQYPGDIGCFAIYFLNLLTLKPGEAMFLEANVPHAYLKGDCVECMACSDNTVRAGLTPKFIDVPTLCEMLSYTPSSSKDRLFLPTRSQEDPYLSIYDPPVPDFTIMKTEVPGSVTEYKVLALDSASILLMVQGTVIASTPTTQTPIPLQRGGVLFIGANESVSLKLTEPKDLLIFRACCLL
row,SMILES,inhibition
1,COc1ccc(/C=C(\C#N)C(=O)NCCc2ccccc2)cc1OCc1ccccc1,-4.6%
2,COc1ccc2ccccc2c1C(=O)/C=C\c1ccoc1,50% (active)
3,COc1ccc(C(=O)O/N=C(/C)c2cccs2)cc1,-4.4%
4,COC(=O)c1ccc(CC(=O)c2c(C)cc(O)cc2O)o1,50.8% (active)
5,CC(C)=CCN1CCN(Cc2cnc(N3CCOCC3)s2)CC1CCO (centres undefined),-6.5%
6,CN(C)c1nc(Oc2ccc(=O)[nH]n2)nc(N2CCCCC2)n1,-0.1%
7,CC(=O)N=Cc1c(C)c(C#N)c(=O)n(C)c1O,53% (active)
8,CC1(C)CC(=O)C=C(Nc2ccccc2O)C1,7.6%
9,COCCNC(=O)c1c(N)n(-c2cccc(C)c2)c2nc3ccccc3nc12,25.9%
10,Cc1ccc(Cl)cc1NC(=O)C1CCCN(S(=O)(=O)c2c(C)noc2C)C1 (centres undefined),50.2% (active)
11,CCCCc1nnc(NC(=O)CSc2nc(=O)cc(N)n2-c2ccccc2)s1,0.8%
12,COc1ccc(C(CNC(=O)CCOc2ccccc2)N(C)C)cc1 (centres undefined),-3.8%
13,O=C(COc1ccc2ccccc2c1)Nc1ccc2c3c(cccc13)CC2,-1.8%
14,COc1ccc(C2=COc3ccccc3C(=O)N2)cc1,-6.2%
15,C/C(=N\NC(=O)CN(c1ccccc1)S(=O)(=O)c1ccccc1[N+](=O)[O-])C(C)(C)C,8.8%
16,Cc1ccc2cc(CCNC(=O)c3ccc(C)c([N+](=O)[O-])c3)c(=O)[nH]c2c1,-17%
17,Cc1ccc(NC(=O)c2cc(S(=O)(=O)N3CCCCC3)ccc2N2CCOCC2)cc1F,9.5%
18,CCN(CC)c1cc(C)c2cc(NC(=O)c3cccs3)ccc2n1,10.3%
19,Cc1cccc(OCC(=O)O/N=C(\N)Cc2cccs2)c1,0%
20,CCN1C(=O)c2cccc3c(NC(=O)c4ccccc4)ccc1c23,27.7%
21,O=C1C=C(Nc2ccccc2)C(=O)c2ccccc21,57.5% (active)
22,COC(=O)c1c(C)nsc1NC(=O)Oc1ccccc1,50.4% (active)
23,CC1(C)NC(=O)N(CC(O)COc2ccc(N3C(=O)c4ccccc4C3=O)cc2)C1=O (centres undefined),53% (active)
24,CC12CN3CC(C)(CN(C1)C3c1c[nH]c3ccccc13)C2=O (centres undefined),3.5%
25,CC(C)Cn1c(N2CCN(CC(=O)Nc3ccc(Cl)cc3)CC2)nc2ccccc21,13.8%

row,SMILES,inhibition
1,COC(=O)/C=C1/N/C(=N\c2nc(C)cc(C)n2)N(c2ccccc2)C1=O,13.3%
2,CCC(=O)NC(c1ccc(N(C)C)cc1)c1c(O)ccc2ccccc12 (centres undefined),62% (active)
3,COc1cc(-c2nc3ccccn3c2/N=C/c2cc(OC)c(O)cc2Cl)ccc1O,41.9%
4,Cc1cc(NC(=O)CN2C(=O)/C(=C/c3cccc(Br)c3)SC2=S)no1,-9.8%
5,CC(=O)OC1CC(C)(C)N(OC(=O)c2ccccc2)C(C)(C)C1,-2.2%
6,CC(c1ccco1)N(C(=O)c1ccc(C(F)(F)F)cc1)c1ccccn1 (centres undefined),8.9%
7,CC(=O)Cc1nsc(Nc2cccc(C)c2)n1,6.5%
8,CSc1sc(C)cc1C1C(C#N)=C(N)N(c2cccnc2)C2=C1C(=O)CCC2 (centres undefined),13.3%
9,CC(C)C(=O)NC(c1cccc([N+](=O)[O-])c1)c1c(O)ccc2ccccc12 (centres undefined),26.6%
10,COc1ccccc1-c1cc2ccccc2[nH]1,4.7%
11,CCCCC(=O)NC1(C(F)(F)F)C(=O)N(Cc2ccco2)C(C)=C1C(=O)OC (centres undefined),2.6%
12,Cc1ncc(S(=O)(=O)c2ccccc2)c(-c2ccccc2)n1,-4.6%
13,CC(=O)N1c2ccccc2NC2=C(C(=O)CCC2)C1c1cccnc1 (centres undefined),6.7%
14,CC1(C)CC2CC(C)(CN2C(=O)COc2cccc3ccccc23)C1 (centres undefined),2.7%
15,CC(=O)Nc1ccc(NC2=C/C(=N/S(=O)(=O)c3cccs3)c3ccccc3C2=O)cc1,54.1% (active)
16,Cc1ccc(S(=O)(=O)N2CCN(c3ccc([N+](=O)[O-])c4cccnc34)CC2)cc1,20.2%
17,COCCn1c(N)c(C(=O)NCC2CCCO2)c2nc3ccccc3nc21 (centres undefined),71.5% (active)
18,CNC[C@H](O)c1ccc(O)c(O)c1,59% (active)
19,COc1ccc(-n2c(C)cc(/C=C/c3nc(O)c([N+](=O)[O-])c(=O)[nH]3)c2C)cc1,1.6%
20,NC(=O)c1c(NC(=S)Nc2ccc(F)cc2)sc2c1CCCC2,2.3%
21,O=C1c2ccccc2C(=O)c2c1ccc1c(=O)n(-c3ccccc3)[nH]c21,30.4%
22,COc1cc(NCCC(=O)c2cccs2)c(OC)cc1Cl,51.4% (active)
23,Cc1cccc(NCC(=O)c2c(N)n(C)c(=O)n(C)c2=O)c1C,59% (active)
24,O=C1CN(C(=O)COC(=O)c2cccc(OCc3ccccc3)c2)c2ccccc2N1,20.2%
25,Cc1cc(C)cc(NC(=S)Nc2ccc3cn[nH]c3c2)c1,21.3%

row,SMILES,inhibition
1,CC(CCc1ccccc1)NC(=O)CN1CCN(c2ccccc2)CC1 (centres undefined),8.2%
2,CCCCCC(=O)N/N=C/c1ccccc1[N+](=O)[O-],-6.7%
3,CCOC(=O)N1CCc2c(sc3c2C(=O)NC(c2ccccc2)N3)C1 (centres undefined),60.6% (active)
4,CCCN(CCC)C(=S)NC(=O)c1ccc(Cl)cc1Cl,87.2% (active)
5,COc1cc(-c2nc3ccccn3c2/N=C/c2ccccc2)ccc1O,14.6%
6,C/C=C/CSc1nc2c(c(=O)[nH]c(=O)n2C)n1Cc1ccc(C)cc1,14%
7,Cc1cc2ccccc2n1CCNC(=O)C(C)Oc1ccccc1 (centres undefined),5.6%
8,CN1CCN(C2=CC3=CC(=C(C#N)C#N)CCC3CC2)CC1 (centres undefined),61.8% (active)
9,O=C(c1ccc(N2CCOCC2)cc1[N+](=O)[O-])N1CCOCC1,7.3%
10,CCCN1C(=O)S/C(=C\c2ccc(N3CCOCC3)o2)C1=O,52.4% (active)
11,CC1(C(=O)NC2CCCCCCC2)CCC(=O)N1CCN1CCOCC1 (centres undefined),-8.6%
12,COc1ccccc1C(=O)N/N=C/c1cnc2ccccc2n1,-4.4%
13,CC[n+]1c(/C=C/N(C)c2ccccc2)oc2ccc(F)cc21,26.2%
14,CN(C(=O)CSc1nnc(-c2ccc(F)cc2)c2ccccc12)C1CCS(=O)(=O)C1 (centres undefined),-14.8%
15,Nc1nonc1-n1nnc(C(=O)O)c1-c1cccs1,0.4%
16,CCOC(=O)c1ccc(S(=O)(=O)N2CCN(S(=O)(=O)CC)CC2)cc1,4.2%
17,COc1ccc(-c2nn(CCC#N)cc2/C=N/O)cc1OC,10.3%
18,Cn1c(CN2CCCC2)nc2cc(NC(=O)c3cccs3)ccc21,-21.8%
19,Cc1cccc(N2CCN(C(=O)c3ccccn3)CC2C)c1 (centres undefined),9.3%
20,Cc1cccc(C=Nc2ccc3c(c2)oc2ccccc23)c1O,30.1%
21,Cc1ccc(OCC(=O)c2cc(C)c(C)cc2C)c([N+](=O)[O-])n1,4.2%
22,CC(=O)Nc1ccc(NC2=C(Cl)C(=O)c3ccccc3C2=O)cc1,57.8% (active)
23,COc1ccc(COc2ccc(C3C(S(=O)(=O)c4ccccc4)CON3C)cc2OC)cc1 (centres undefined),-2.4%
24,CCN1C/C(=C/c2ccc(OC)c(O)c2)C(=O)/C(=C/c2ccc(OC)c(O)c2)C1,36.6%
25,Cc1cccc(Nc2nc(-c3c(C)nc4ccccn34)cs2)c1,47%

row,SMILES,inhibition
1,O=[N+]([O-])c1ccc(C2Nc3cccc4cccc(c34)N2)cc1,14.6%
2,COc1cc(NC(=S)Nc2cccc(C)n2)cc(OC)c1OC,-3.5%
3,O=C(Nc1ccc(S(=O)(=O)Nc2ccc(F)cc2)cc1)c1ccc(CN2CCOCC2)cc1,17%
4,COc1cc(C(c2sc3nc(C)nn3c2O)N2CCc3ccccc3C2)cc(OC)c1OC (centres undefined),5.1%
5,CCN1C(=C(C#N)C#N)C=Cc2cc(C)ccc21,5.3%
6,CN(C)/N=C/c1cc([N+](=O)[O-])ccc1O,9.8%
7,Brc1ccc(-c2noc(COc3ccc4c(c3)CCC4)n2)o1,14%
8,CCOC(=O)c1oc2ccccc2c1NC(=O)COC,-10.9%
9,CC1(C)CC(=O)C(C2=NC(C)(C)Cc3ccccc32)=C(O)C1,-9.5%
10,Cc1cc(C)n(-c2cc(N3CCOCC3)nc(-c3ccccc3)n2)n1,8.9%
11,O=C(CCC(=O)N/N=C/c1cc(Cl)cc(Cl)c1O)NCc1ccccc1,17.9%
12,Cc1ccc(C(=O)OCC(=O)Nc2ccccc2C(F)(F)F)cc1S(=O)(=O)N1CCOCC1,3.2%
13,COc1ccc(NC(=S)Nc2ccc3cn[nH]c3c2)cc1,48.7%
14,Cc1ccc2c(c1)nnn2C1CCN(S(=O)(=O)c2ccc(C(=O)N3C(C)CCCC3C)cc2)CC1 (centres undefined),53% (active)
15,Cc1ccc(-c2cnc(-c3ccncc3)o2)cc1,-3.1%
16,C=C1C(=O)[C@@]23[C@H](O)C[C@@H]4C(C)(C)CC[C@H](O)[C@]4(C)[C@@H]2C[C@H](O)[C@@H]1[C@H]3O,52.3% (active)
17,CCOC(=O)C(C#N)C(Cc1ccccc1)c1ccco1 (centres undefined),5.7%
18,CCOc1cc(/C=C2/C(=O)N(c3ccccc3)N=C2C)ccc1OC(=O)c1ccco1,43.2%
19,CCC(C)C(=O)Nc1ncc2c(n1)CC(c1cccs1)CC2=O (centres undefined),-1.8%
20,Nc1c(C(=O)NCc2ccco2)c2nc3ccccc3nc2n1CCc1ccccc1,34.8%
21,CC(C)CC(=O)NC(=S)Nc1ccccn1,-9.5%
22,O=C(COC(=O)Cc1ccccc1[N+](=O)[O-])NCC1CCCCC1,-5.7%
23,Oc1c(C(c2ccccn2)N2CCCCC2)cc(Cl)c2cccnc12 (centres undefined),32.5%
24,ONc1cccnc1-n1nc(C(F)(F)F)cc1C(F)(F)F,67.9% (active)
